KB-V1 MDR tox = KB-V1 MDR subline cytotoxicity; KB-V1 MDR cells viability, CellTiter-Glo, 72 h; Potency, µM (series often up to 46.1 µM), most hits filed as cytotoxic; actives 3.4% (n = 400,000); further: nearly all actives have a fitted effect of over 60% in size
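Drug-selected KB-V1 cells, grown in DMEM lacking phenol red with 10% FBS, receive compound titrations; after three days at 37 degrees C, surviving cell ATP is quantified by CellTiter-Glo luminescence and responses normalized and curve-fitted.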
DRD3 agonist = agonists of human D3 dopamine receptor. P35462. D3R DiscoveRx beta-arrestin cells, luminescence, 90 min. max activation, %. actives 0.58% (n = 410,000). AID 652048; in the data active means max activation above about 30%
Target sequence (P35462 whole entry, looked up): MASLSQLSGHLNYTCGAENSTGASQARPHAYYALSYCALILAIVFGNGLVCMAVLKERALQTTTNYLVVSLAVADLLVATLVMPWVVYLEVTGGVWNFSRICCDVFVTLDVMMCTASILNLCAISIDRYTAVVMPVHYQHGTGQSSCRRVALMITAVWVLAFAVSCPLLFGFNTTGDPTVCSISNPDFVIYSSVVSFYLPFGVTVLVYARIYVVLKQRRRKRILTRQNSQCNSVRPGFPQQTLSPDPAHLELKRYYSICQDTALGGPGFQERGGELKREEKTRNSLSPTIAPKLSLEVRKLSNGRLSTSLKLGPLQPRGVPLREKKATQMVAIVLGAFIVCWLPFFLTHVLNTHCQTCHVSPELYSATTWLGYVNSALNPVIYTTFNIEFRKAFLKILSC
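Cells at 1500/well, incubated overnight, then treated with pinned compounds (dopamine as control) for 90 min at 37 degrees C. DiscoveRx reagent added for 30 - 60 minutes at room temperature; luminescence read.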
SW480 rerep = induces DNA re-replication in SW480 colon adenocarcinoma cells; actives 1.8% (n = 340,000); AID 624297; SW480 DNA re-replication, Hoechst DNA content imaging, 48 h; Potency, µM (series often up to 46.1 µM), hits mostly activators; further: nearly all actives have a fitted effect of over 55% in size
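Treated cells incubate 48 hr (37 C, 5% CO2), are stained 40 min with Hoechst, and nuclear fluorescence is enumerated; a rise in nuclei with high DNA signal marks re-replication.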
DRD3 antagonist = antagonists of human D3 dopamine receptor. max response, negative = inhibition, %. actives 2.5% (n = 360,000). AID 652054. D3R cells, DiscoveRx beta-arrestin luminescence, antagonist mode; hits give low values; in the data active means max response below about -50%; inconclusive means no clear call, values can overlap the other calls
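Cells plated overnight at 1500 cells/well, then exposed to library compounds with dopamine controls for 90 minutes at 37 degrees C. DiscoveRx reagent added for 30–60 minutes at room temperature; luminescence read, quantitative HTS format.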
MCF10A rereplic = induces DNA re-replication in MCF 10a normal breast cells. MCF 10A DNA re-replication, Hoechst nuclear intensity, 48 h. Potency, µM (titrated, usually from 46.1 µM), actives largely listed as activators. actives 2.9% (n = 350,000); further: nearly all actives have a fitted effect of over 50% in size
KB-3-1 cytotox = KB-3-1 parental cell cytotoxicity. KB-3-1 viability, CellTiter-Glo ATP luminescence, 72 h. Potency, µM (top dose mostly 46.1 µM), most hits filed as cytotoxic. actives 1.4% (n = 400,000). AID 1347075; further: nearly all actives have a fitted effect of over 60% in size
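Parental KB-3-1 adenocarcinoma cells in phenol-red-free DMEM with 10% FBS were pin-treated with compounds at several concentrations, incubated 72 h at 37 °C, and viability read by CellTiter-Glo luminescence; concentration-effect curves were fitted after normalization.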
Hits are given with their value; – = inactive; ? = inconclusive; · = no result given; [ ] = another dose, or the depositor's remark. In the library only some 8.9% were active in any assay of this set; here they are far more common. Unless noted, the call rests on the fitted dose curve; in most records, active means well fitted curve in the direction sought with a large enough effect; inconclusive means small, poorly fitted or top-dose-only effect, or another doubt; inactive means no such curve, though single readings can be large; an effect the other way counts as inactive or inconclusive.

SMILES | KB-V1 MDR tox | DRD3 agonist | SW480 rerep | DRD3 antagonist | MCF10A rereplic | KB-3-1 cytotox
CC(C)(C)NCC(O)(c1ccc(Cl)cc1)c1ccc(Cl)cc1 | ? | – | ? | – | – | –
O=C1C(Cl)=C(NCCc2ccccc2)C(=O)N1CCc1ccccc1 | – | – | –[9.22 µM] | – | ? | –
O=C(NCCN1CCC(n2c(=O)[nH]c3ccccc32)CC1)c1ccccc1 | – | – | · | -113 | · | –
COc1cccc(N(CC(=O)N2CCCCCC2)S(C)(=O)=O)c1 | – | – | – | – | 0.82µM | –
CCCC(=O)NCc1nc2cccnc2n1Cc1ccc(F)cc1 | · | – | · | · | · | ·
CCOc1ccccc1NC(=O)C(=O)CC(=O)c1ccc(OC)cc1 | 16.4µM | – | – | – | – | –
O=S(=O)(c1ccccc1)N1CCN(Cc2ccccc2)CC1 | ? | – | – | – | – | ?
O=C(c1cccs1)N1CCC(c2nc(-c3ccc(S(=O)(=O)N4CCOCC4)cc3)no2)CC1 | 5.8µM | – | – | – | – | 16µM
COC(=O)c1ccc(Oc2cc(C)nc(Cl)n2)cc1 | – | – | ? | – | – | –
O=C(Cn1c(=O)oc2cc(S(=O)(=O)N3CCCCCC3)ccc21)NCc1ccccc1Cl | ? | – | · | · | · | ?
CCC(C)NC(=O)C(=O)Nc1c2c(nn1-c1ccccc1)CS(=O)(=O)C2 (stereo unspecified) | – | – | · | · | · | –
CC1Cc2ccccc2N1C(=O)COC(=O)c1c2c(nc3ccccc13)CCCCC2 (stereo unspecified) | 9.2µM | – | ? | – | 21µM | ?
O=c1cccccc1NCc1ccccc1 | – | – | – | ? | – | –
COc1ccc(NC(=O)C(NS(=O)(=O)c2cccc3nsnc23)C(C)C)cc1OC (stereo unspecified) | – | – | · | · | · | –
COc1ccc2nc(/N=C/c3c(C)[nH]n(-c4ccc(C)cc4)c3=O)sc2c1 | 8.2µM | – | – | – | – | ?
COc1cc(-c2nnc(SCC(=O)c3cc(C)n(CC4CCCO4)c3C)o2)cc(OC)c1OC (stereo unspecified) | 18.4µM | – | – | – | – | –
CCOC(=O)N1CCN(S(=O)(=O)c2ccc3c(c2)oc(=O)n3C)CC1 | 23µM | – | – | – | – | –
COc1ccc(Nc2ncc3c(n2)CCN(Cc2ccc(Br)s2)C3)c(OC)c1 | – | – | · | · | · | –
O=c1cc(CN2CCN(c3ccccc3F)CC2)c2c(ccc3ccccc32)o1 | – | – | · | – | · | –
Cc1cc(/C=N/NC(=O)c2cccs2)c(C)n1-c1ccccc1 | ? | – | – | – | ? | 16µM
O=S(=O)(Nc1ccc(-c2nc3cccnc3s2)cc1)c1ccccc1F | – | – | 23µM | – | ? | –
CCc1ccc2occ(CC(=O)N(Cc3ccccc3)C3CCS(=O)(=O)C3)c2c1 (stereo unspecified) | – | – | · | · | · | –
COc1ccc2c(c1)C1(Nc3ccccc3-c3nc4ccccc4n31)C(=O)N2 (stereo unspecified) | – | – | – | -58.8 | – | –
O=C(NCCCO)C(=O)NCC(c1ccc2c(c1)OCO2)N1CCOCC1 (stereo unspecified) | · | – | · | · | · | ·
O=C(Cc1nc2ccccc2[nH]1)N/N=C/c1ccccc1 | – | – | 21µM | – | 12µM | –
SMILES | KB-V1 MDR tox | DRD3 agonist | SW480 rerep | DRD3 antagonist | MCF10A rereplic | KB-3-1 cytotox
O=C(Nc1ccc(-c2cn3cccnc3n2)cc1)c1cc(Br)ccc1Cl | – | – | · | · | · | –
Cc1c(C(=O)O)sc2nc(/C=C/c3cccc(O)c3)[nH]c(=O)c12 | – | – | ? | – | 7.31µM | –
COc1ccc(N=C2SCC(=O)N2CCc2ccc(OC)c(OC)c2)cc1 | – | – | – | – | – | ?
O=C1CCC/C(=N\NC(=O)c2ccc(COc3ccccc3-c3ccccc3)cc2)C1 | – | – | – | – | 9.2µM | –
COc1ccc(CCNC(=O)c2cc3c(=O)oc4ccc(C)cc4c3s2)cc1OC | – | – | · | · | · | ?
CCOc1ccccc1NC(=O)c1nc(SCc2ccccc2F)ncc1Cl | – | · | · | · | · | –

Screening results: PubChem BioAssay, National Center for Advancing Translational Sciences (NCATS)
